Results on 35 molecules are retold here after PubChem BioAssay.

Each structure is given as a SMILES string.

A short description of this assay: modulators of S6 phosphorylation in cells, primary screen, cell-based, A549, cytoblot, luminescence, serum-stimulated (AID 1158).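 Note: serum-stimulated A549 lung adenocarcinoma cells; signal is phosphorylated S6 detected by cytoblot immunostaining with HRP secondary.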 The note with it: A549 phospho-S6 cytoblot, 5 h, higher = more signal.
Consider `COc1cc2c(cc1O)C(c1cccs1)N(Cc1cc3c(cc1Br)OCO3)CC2` (stereo not given), for which the z-score was determined as 0.0127. Then `CCC#CCN(Cc1ccccc1Br)[C@H](/C=C/C1CC1)[C@@H](O)Cc1ccccc1`, with 1.62; and `COC(=O)[C@@]1(Cc2ccccc2)[C@H]2c3cc(C(=O)N4CCCC4)n(CCc4ccccn4)c3C[C@H]2CN1C(=O)c1ccccc1`, with -0.266; and `CCCCC(CC)C(O)C1C=CC2C(=O)N(c3ccccc3)C(=O)C2N1Nc1ccccc1F` (stereo not given), with 0.434. To `[N-]=[N+]=Nc1ccccc1[C@@H]1OC(c2ccc(OCCCO)cc2)=N[C@]1(Cc1ccccc1)C(=O)N1CCCCC1` belongs 0.328; to `CC1CC/C=C\[C@H]2OC34C=CCN(C(C)C)C(=O)[C@H]3N(CCO)C(=O)[C@@H]4C2C(=O)O1` (stereo not given in full), 1.86. Then `CCOC(=O)C1=C[C@@H](C(C)(C)C)N(S(=O)(=O)c2ccc(C)cc2)[C@H]1c1cccc2ccccc12`, with -0.674. In turn, `CC(C)[Si]1(C(C)C)OCc2cc(-c3ccc(-c4ccc(Cl)c(Cl)c4)o3)nc(-c3ccccc3)c21` yielded a z-score of -0.106.

`CCCCCCc1nc(Cc2cc(OC)c(OC)c(OC)c2)cc2c1[Si](C(C)C)(C(C)C)OC2`: the z-score came out at 0.552. In the case of `C=CC[C@@H](OC(=O)Nc1ccc(SC)cc1)c1ccc(O)c(F)c1`, the z-score turned out to be 0.42. Then `Cc1ccc(NN2C(C(O)c3c(F)cccc3Cl)C=CC3C(=O)N(C4CCCCC4)C(=O)C32)cc1` (stereo not given), with -0.319; and `COc1ccc([Si](C)(C)[C@@H]2[C@@H](CC(=O)N(CCO)Cc3ccccc3)O[C@]3(C(=O)N(Cc4cccc(N5CCCCC5=O)c4)c4ccccc43)[C@H]2C)cc1`, with 1.19. In the case of `NC(=O)[C@H]1[C@@H]2C(=O)O[C@@H](c3ccccc3)[C@@H](c3ccccc3)N2[C@@H](c2ccc(OCCO)cc2)[C@]12C(=O)Nc1ccc(C#CCCO)cc12`, the z-score is -0.671. To `COc1cc(C(O)C2C=CC3C(=O)N(C)C(=O)C3N2Nc2ccccc2)cc(OC)c1OC` (stereo not given) belongs -0.802.

Take `C#Cc1cc2ccccc2oc1=O`: the z-score is -0.668. Take `CC(=O)NCCCC[C@@H]1NC(=O)[C@@H]2C[C@H](C(=O)NCCCCCN)[C@H](c3cccc(OCCO)c3)N2C1=O`: the z-score was found to be 4.55.

Regarding `COc1ccc(CCNC(=O)[C@@]2(c3ccc([N+](=O)[O-])cc3)CC(=O)N(C3CCCCC3)[C@@H]2c2ccc(CO)cc2)cc1`, the z-score was -0.112. To `NCCCCCNC(=O)[C@@H]1C[C@@H]2C(=O)N[C@@H](CCCCN)C(=O)N2[C@@H]1c1ccc(O)cc1` belongs -0.912; to `NCCCCCNC(=O)[C@H]1C[C@H]2C(=O)N3CCC[C@H]3C(=O)N2[C@H]1c1cccc(OCCO)c1`, -0.413; to `COCCOC(=O)N1C(=O)[C@@]2(c3cc(C#CCCO)ccc31)[C@H](c1ccc(OCCO)cc1)N1[C@H](c3ccccc3)[C@H](c3ccccc3)OC(=O)[C@H]1[C@@H]2C(=O)Nc1nc2ccccc2s1`, -0.115.

Regarding `COC(=O)C1=CC(CCCO)=CC(c2cccs2)N(C)C=C1C(=O)OC` (stereo not given), the z-score is -0.481.

The molecule `COCCOC(=O)N1C(=O)[C@@]2(c3cc(C#CC4(O)CCCCCC4)ccc31)[C@H](c1ccc(O)cc1)N1[C@H](c3ccccc3)[C@H](c3ccccc3)OC(=O)[C@H]1[C@@H]2C(=O)N1CCN(c2ncccn2)CC1` came in with a z-score of 0.159.

On to `COc1ccc([Si](C)(C)[C@@H]2[C@@H](CCO)O[C@]3(C(=O)N(Cc4cccc(NC(=O)[C@H](C)O)c4)c4ccccc43)[C@H]2C)cc1`, for which the z-score was -0.472. To `Cc1ccc(S[C@]2(C(=O)O)CC(=O)N(C3CCCCC3)[C@@H]2c2ccc(CO)cc2I)cc1` belongs 0.0559.

As for `O=C1C[C@]2(c3ccc([N+](=O)[O-])cc3)C(=O)N(C3CC3)c3cc(CO)ccc3[C@H]2N1CC12CC3CC(CC(C3)C1)C2`, the z-score amounted to 0.204.

In turn, `COCCCNC(=O)[C@@]1(Sc2ccc(C)cc2)CC(=O)N(C2Cc3ccccc3C2)[C@@H]1c1ccc(CO)cc1` had a z-score of 2.12. For `O=C1OCCC=C[C@H]2OC34C=CCN(c5ccc6ccccc6c5)C(=O)[C@H]3N(CCCO)C(=O)[C@@H]4C12` (stereo not given in full), the z-score came to 0.684. Consider `COC(=O)[C@@]1(Cc2ccc(F)cc2)[C@H]2c3cc(C(=O)N(C)C)n(CCc4ccc(OC)c(Br)c4)c3C[C@H]2CN1C(=O)c1ccccc1`, for which the z-score came out at 1.24. The molecule `[N-]=[N+]=Nc1ccccc1C[C@@]1(C(N)=O)N=C(c2ccc(OCCCO)cc2)O[C@@H]1c1ccccc1N=[N+]=[N-]` displayed a z-score of 2.05. As for `O=C(NCc1ccc(F)cc1)[C@H]1C[C@H]2C(=O)NCC(=O)N2[C@H]1c1ccc(O)cc1`, the z-score is -0.337.

Turning to `C=CCNC(=O)[C@@H]1[C@H]2C(=O)O[C@H](c3ccccc3)[C@H](c3ccccc3)N2[C@H](c2ccccc2OCCO)[C@@]12C(=O)Nc1ccc(C#CCCO)cc12`, the z-score worked out at 0.0309. `CCOC(=O)C[C@H]1[C@H](OC(=O)Cc2ccc3c(c2)OCO3)[C@@H](NC(=O)C2CCCCC2)c2cc(OCCCO)ccc2N1C(=O)c1ccccc1` displayed a z-score of 0.524. Then `COc1ccc([Si](C)(C)[C@@H]2[C@@H](CCO)O[C@]3(C(=O)N(Cc4ccccc4)c4ccc(N5CCOC5=O)cc43)[C@H]2C)cc1`, with 2.12. Then `C=C(/C(=C/C[C@H](OC(C)=O)c1ccc(CO)o1)c1cnc2ccccc2c1)C(C)C`, with 0.38; and `CCCCCCCCCCC(O)C1C=CC2C(=O)N(c3ccccc3)C(=O)C2N1Nc1ccc(C#N)cc1` (stereo not given), with -0.817.
